Laboratory results published in the supplement of paper PMC6555819.

These sequences were tested on FXR:RXRa (NR concentration 270 nM, RXRa partner concentration 90 nM) (assay: PBM binding z-score (relative to random genomic background probes); higher = stronger binding; sequences stand for … in GC…GCGATTGACAGCGTAGAATGAAGG).
Procedure, shortened: (§1)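 Antibodies against each partner of ligand-free nuclear receptor dimers (one per run) detected binding on custom Agilent 4×180K protein-binding microarrays after 1 h incubation. The double-stranded probes had 34-nt variable regions carrying direct-repeat seeds, single-nucleotide variants, half-site ablations and random human genomic background sequences. Binding z-scores, from regression-normalized fluorescence, use the random background probes as reference.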

Going from TCGAGTAGGTTACCAATGAGGCATTCAGCTTTCT to CCTAGTTGGTGAAGGTCACACACGCTATAGGTAC, the PBM binding z-score rises from 0.0141 to 2.89.

Compared with CCTCGGAGGCCAACAGGAGGTCAGAGCTGCCAGA, CCTACTGGGCCAAAGGTCATTGAATCCAATGCTC is higher in PBM binding z-score: 1.54 for the first, 4.76 for the second.

First: AGTCAACGTTCACTAGGTAACGTAAGATTCAGCT
Second: ACTATTAGTTGAGACGAGGGCAACCGATAGGTTG
The PBM binding z-score of the first is lower: -0.243 for the first, 0.538 for the second.

First: GCATATAGTTAATACAAGGTGAAAGTCCGATTGT
Second: TCTAGTTGGTCATAGGTCACACACTCGAAATGCG
The PBM binding z-score of the first is lower: 0.799 for the first, 3.07 for the second.

First: TGTCAAAGTTCAAAGGTAACGTAAGTATCCACAC
Second: CCTTACGGGTCACTAACAGGTTATAGCATTTGGA
The PBM binding z-score of the first is higher: 6.82 for the first, 4.73 for the second.

First: CGAACTAGGTCAAGGACAGAGAATCTCCGCACGC
Second: GGAACGAGGGCAAAGTTGATACCATCTGTCGACG
The PBM binding z-score of the first is higher: 3.32 for the first, 1.54 for the second.

Going from ATCGAAAGGTCGAAGGTGGGTATACCCACCCGAA to TAGCCTAGGTCATTCACGGGCCAGTATAGAAAGC, the PBM binding z-score rises from 4.08 to 4.64.

Going from AATACAGGGTCATCGTAGGACAGAGTACGCACAG to TCATATAGTTAAACAGGTGAAAGTCCGTAAGTTA, the PBM binding z-score falls from 7.26 to 1.06.

Going from CCAGACACGTGAGAAGGTAACTCAGCCTCGATTA to CATCCAAGGTCAATGCTAGGTCAGTGAAAGCATT, the PBM binding z-score rises from -0.22 to 6.67.

First: CCTACGGGGCCATCAGGTCATTGATATCAACGTT
Second: CCTACTGGGCCAATGGTCATTGATTCCAATGCTC
The PBM binding z-score of the first is higher: 2.38 for the first, -0.623 for the second.

Compared with AATACAGGGTCATCGTAGGCCAGAGTGCGCACAG, ATCTCTACGTAACCAAGTTCAGTGAATGCCGAAC is lower in PBM binding z-score: 7.13 for the first, 0.0268 for the second.

Going from TATACAGGGTCAAAGGCCAGAGGACGAATGTCGA to TGAATGAGATTAAAGATCAGGGAACGTGGCGTCG, the PBM binding z-score falls from 7.18 to -0.229.

Going from GATACAGGGTCAGCTAGAGGCCAGAGAATGGAAA to ATACCAAGGTGATCGTGAGCTCGTTGATACTAAC, the PBM binding z-score falls from 4.74 to 0.125.

First: CAAACTAGGTCAACGGAAGGTCAAAGTCCGCATG
Second: CAGCCTAGGTCAGGGCCAGTATGGGAGGAACGTT
The PBM binding z-score of the first is higher: 6.1 for the first, 1.41 for the second.

First: ACAGACCGGTGAGTGAAGGTAACTCAGCTGGACG
Second: TCTTGTAGATCAACATGAGGTTAAGAAAGATCGA
The PBM binding z-score of the first is lower: -0.151 for the first, 0.309 for the second.

First: TAGCCTCGGTCATGGGCCAGTATACCACGCGAAC
Second: CCTACTGGGCGATCAGGTCATTGATATCAACGTT
The PBM binding z-score of the first is lower: 0.333 for the first, 0.953 for the second.

First: CCATACAGGTGAGAAGGTAACTCAGCCTCGATTA
Second: TTACCAAGGTGAAAGGTCGCTGATGCACGCCTTG
The PBM binding z-score of the first is lower: 0.317 for the first, 2.82 for the second.

Compared with GCGACTGTGGCAAAGCAGGTTACCATAAGGTTGG, TGAATGAGGTTATACGATCAGGGAACGTTGCAAA is higher in PBM binding z-score: -0.28 for the first, 1.76 for the second.

Going from CCTAGCAGGCCAATCTGGGTCAATCAAGGCTTGA to GCTTACGGGGCAAAGGTTATAGCATGAATAGAAT, the PBM binding z-score rises from 0.324 to 2.32.

Compared with TCTTGTAGATCAACAGGAGGTTAAGGAAGATCGA, TCAGACAGGTGAAGGTAACTAAGGTACGCAGTCG is higher in PBM binding z-score: 0.186 for the first, 1.03 for the second.

These sequences were tested on LXRa:RXRa (NR concentration 270 nM, RXRa partner concentration 90 nM) in the same assay as above.
Procedure, shortened: as §1

First: TCGAGTAGGTTACCAATGAGGCATTCAGCTTTCT
Second: CCTAGTTGGTGAAGGTCACACACGCTATAGGTAC
The PBM binding z-score of the first is lower: 0.677 for the first, 3.37 for the second.

Compared with CCTCGGAGGCCAACAGGAGGTCAGAGCTGCCAGA, CCTACTGGGCCAAAGGTCATTGAATCCAATGCTC is higher in PBM binding z-score: 2.49 for the first, 5.09 for the second.

First: AGTCAACGTTCACTAGGTAACGTAAGATTCAGCT
Second: ACTATTAGTTGAGACGAGGGCAACCGATAGGTTG
The PBM binding z-score of the first is lower: -0.0638 for the first, 0.128 for the second.

Going from GCATATAGTTAATACAAGGTGAAAGTCCGATTGT to TCTAGTTGGTCATAGGTCACACACTCGAAATGCG, the PBM binding z-score rises from 0.553 to 3.34.

First: TGTCAAAGTTCAAAGGTAACGTAAGTATCCACAC
Second: CCTTACGGGTCACTAACAGGTTATAGCATTTGGA
The PBM binding z-score of the first is higher: 6.64 for the first, 4.24 for the second.

Compared with CGAACTAGGTCAAGGACAGAGAATCTCCGCACGC, GGAACGAGGGCAAAGTTGATACCATCTGTCGACG is lower in PBM binding z-score: 1.95 for the first, 1.06 for the second.

First: ATCGAAAGGTCGAAGGTGGGTATACCCACCCGAA
Second: TAGCCTAGGTCATTCACGGGCCAGTATAGAAAGC
The PBM binding z-score of the first is lower: 3.18 for the first, 3.74 for the second.

Compared with AATACAGGGTCATCGTAGGACAGAGTACGCACAG, TCATATAGTTAAACAGGTGAAAGTCCGTAAGTTA is lower in PBM binding z-score: 6.53 for the first, 1.1 for the second.

Compared with CCAGACACGTGAGAAGGTAACTCAGCCTCGATTA, CATCCAAGGTCAATGCTAGGTCAGTGAAAGCATT is higher in PBM binding z-score: -0.083 for the first, 5.98 for the second.

First: CCTACGGGGCCATCAGGTCATTGATATCAACGTT
Second: CCTACTGGGCCAATGGTCATTGATTCCAATGCTC
The PBM binding z-score of the first is higher: 1.72 for the first, -0.68 for the second.

Compared with AATACAGGGTCATCGTAGGCCAGAGTGCGCACAG, ATCTCTACGTAACCAAGTTCAGTGAATGCCGAAC is lower in PBM binding z-score: 6.46 for the first, 0.0264 for the second.

First: TATACAGGGTCAAAGGCCAGAGGACGAATGTCGA
Second: TGAATGAGATTAAAGATCAGGGAACGTGGCGTCG
The PBM binding z-score of the first is higher: 6.58 for the first, -0.065 for the second.

First: GATACAGGGTCAGCTAGAGGCCAGAGAATGGAAA
Second: ATACCAAGGTGATCGTGAGCTCGTTGATACTAAC
The PBM binding z-score of the first is higher: 2.83 for the first, -0.0736 for the second.

Compared with CAAACTAGGTCAACGGAAGGTCAAAGTCCGCATG, CAGCCTAGGTCAGGGCCAGTATGGGAGGAACGTT is lower in PBM binding z-score: 5.99 for the first, 0.705 for the second.

First: ACAGACCGGTGAGTGAAGGTAACTCAGCTGGACG
Second: TCTTGTAGATCAACATGAGGTTAAGAAAGATCGA
The PBM binding z-score of the first is lower: -0.178 for the first, 1.61 for the second.

Compared with TAGCCTCGGTCATGGGCCAGTATACCACGCGAAC, CCTACTGGGCGATCAGGTCATTGATATCAACGTT is lower in PBM binding z-score: 0.687 for the first, 0.548 for the second.

Compared with CCATACAGGTGAGAAGGTAACTCAGCCTCGATTA, TTACCAAGGTGAAAGGTCGCTGATGCACGCCTTG is higher in PBM binding z-score: 0.251 for the first, 2.6 for the second.

First: GCGACTGTGGCAAAGCAGGTTACCATAAGGTTGG
Second: TGAATGAGGTTATACGATCAGGGAACGTTGCAAA
The PBM binding z-score of the first is lower: -0.311 for the first, 1.37 for the second.

Going from CCTAGCAGGCCAATCTGGGTCAATCAAGGCTTGA to GCTTACGGGGCAAAGGTTATAGCATGAATAGAAT, the PBM binding z-score rises from 1.22 to 2.71.

Compared with TCTTGTAGATCAACAGGAGGTTAAGGAAGATCGA, TCAGACAGGTGAAGGTAACTAAGGTACGCAGTCG is higher in PBM binding z-score: 0.637 for the first, 2.57 for the second.
